In PubChem BioAssay (NCI):
This is part of a sample that, as a whole, favours compounds with a hit. Of some 83,000 tested, about 20% had one in any assay.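 Negative percent growth values reflect cell death: -40 means 40% of the cells present at the start died, and -100 means all died.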 The source made the active and inactive calls. How the source made its calls: active means growth percent below 10; inactive means the rest.

Experiments:
Assay in all cases: NCI-60 one-dose screen, 48 h (100 = growth as untreated, 0 = no growth, -100 = all killed)
Conditions in all cases: 10 µM unless noted
T-47D breast = system: T-47D breast
BT-549 breast = system: BT-549 breast
MDA-MB-435 melanoma = system: MDA-MB-435 melanoma
SW-620 colon = system: SW-620 colon
MCF7 breast = system: MCF7 breast
HCT-116 colon = system: HCT-116 colon
HCC-2998 colon = system: HCC-2998 colon
KM12 colon = system: KM12 colon

Measured: growth

CC(=O)Cc1cccnc1
inactive: T-47D breast 96.2% | BT-549 breast 92.4% | MDA-MB-435 melanoma 110% | SW-620 colon 97.1% | MCF7 breast 101% | HCT-116 colon 81.6% | HCC-2998 colon 108% | KM12 colon 105%

c1ccc([Se]CCCN2CCN(CCC[Se]c3ccccc3)CC2)cc1
active: MDA-MB-435 melanoma -44.2%
inactive: T-47D breast 111% | BT-549 breast 125% | SW-620 colon 101% | MCF7 breast 110% | HCT-116 colon 74.5% | HCC-2998 colon 115% | KM12 colon 109%

O=C1CN(CCN2CC(=O)NC(=O)C2)CC(=O)N1
inactive: T-47D breast 99.2% | BT-549 breast 96.6% | MDA-MB-435 melanoma 90.4% | SW-620 colon 118% | MCF7 breast 104% | HCT-116 colon 93.6% | HCC-2998 colon 112% | KM12 colon 99.5%

C=CC(C)(O)CCC1C(=C)CCC2C(C)(C)CCCC12C (stereo not drawn)
inactive: T-47D breast 99.4% | BT-549 breast 111% | MDA-MB-435 melanoma 107% | SW-620 colon 111% | MCF7 breast 92.7% | HCT-116 colon 107% | HCC-2998 colon 99.5% | KM12 colon 99.8%

COc1ccc2c(c1)/C(=C/c1c(-c3cc(OC)c(OC)c(OC)c3Br)nc3sccn13)C(=O)N2
inactive: T-47D breast 90.1% | BT-549 breast 86.2% | MDA-MB-435 melanoma 93.2% | SW-620 colon 94.4% | MCF7 breast 85% | HCT-116 colon 87.7% | HCC-2998 colon 134% | KM12 colon 94.6%

C#CCn1c(-c2cc(OC)c(OC)cc2Br)nc(-c2ccccc2)c1-c1ccccc1
inactive: T-47D breast 39.3% | BT-549 breast 60.7% | SW-620 colon 23.9% | MCF7 breast 19.4% | HCT-116 colon 19.9% | HCC-2998 colon 66.8% | KM12 colon 20%
active: MDA-MB-435 melanoma 6.82%

COc1ccc(/C=C2/C(=O)Nc3cc(Cl)c(-c4csc(N)n4)cc32)cc1
active: MDA-MB-435 melanoma -14.4%
inactive: T-47D breast 23.5% | BT-549 breast 33.4% | SW-620 colon 31.2% | MCF7 breast 25% | HCT-116 colon 36.2% | HCC-2998 colon 77.3% | KM12 colon 25.7%

COc1cc(/C=C2/Oc3cc4occc4c(OC)c3C2=O)ccc1OCC(=O)Nc1ccncc1
inactive: T-47D breast 108% | BT-549 breast 93.9% | MDA-MB-435 melanoma 112% | SW-620 colon 103% | MCF7 breast 94.3% | HCT-116 colon 95.3% | HCC-2998 colon 110% | KM12 colon 97.1%

Cc1ccc2nc(-c3ccc(-n4on4-c4ccc(/C=C/c5ccc(-n6on6-c6ccc(-c7nc8ccc(C)cc8s7)cc6)cc5S(=O)(=O)O)c(S(=O)(=O)O)c4)cc3)sc2c1
inactive: T-47D breast 95.5% | BT-549 breast 114% | MDA-MB-435 melanoma 110% | SW-620 colon 117% | MCF7 breast 110% | HCT-116 colon 103% | HCC-2998 colon 107% | KM12 colon 103%

CC1OC(n2c3ccccc3c3c4c(c5c6ccccc6[nH]c5c32)C(=O)N(CCN[C@@H]2CCC[C@H]2N)C4=O)CC(O)C1O (stereo partly drawn)
inactive: T-47D breast 19.6% | BT-549 breast 23.8% | MDA-MB-435 melanoma 18.4% | KM12 colon 14.7%
active: SW-620 colon 5.32% | MCF7 breast -34% | HCT-116 colon 9.41% | HCC-2998 colon -9.5%

O=C(Nc1cccc(-n2ccc3c(NC(=O)c4ccccc4)nccc32)c1)Nc1ccc(Cl)c(C(F)(F)F)c1
inactive: T-47D breast 54.3% | SW-620 colon 25.2% | MCF7 breast 19.5% | HCC-2998 colon 17.2%
active: BT-549 breast -5.15% | MDA-MB-435 melanoma -15.4% | HCT-116 colon 3.34% | KM12 colon -16.4%

O=C1CCC(=O)N1C1CCCCC1
inactive: T-47D breast 85.8% | BT-549 breast 102% | MDA-MB-435 melanoma 99.5% | SW-620 colon 105% | MCF7 breast 96.2% | HCT-116 colon 99% | HCC-2998 colon 103% | KM12 colon 101%

CC(C)(C)NCC(O)COc1c(Br)c(Br)c(Br)c2c1OC(C)(C)C2 (stereo not drawn)
inactive: BT-549 breast 32.7%
active: T-47D breast -26.4% | MDA-MB-435 melanoma -68.6% | SW-620 colon -97.5% | MCF7 breast -74.2% | HCT-116 colon -26.5% | HCC-2998 colon -74.9% | KM12 colon -80.7%

Cc1cn(C2CC(N=[N+]=[N-])C(COP(=O)(O)OP(=O)(O)OP(=O)(O)O)O2)c(=O)[nH]c1=O (stereo not drawn)
inactive: T-47D breast 111% | BT-549 breast 115% | MDA-MB-435 melanoma 107% | SW-620 colon 109% | MCF7 breast 104% | HCT-116 colon 94.1% | HCC-2998 colon 97.6% | KM12 colon 108%

Cc1cc(C)c(O)c(C(=O)CC(Br)C(=O)O)c1 (stereo not drawn)
inactive: T-47D breast 92.9% | BT-549 breast 97.6% | MDA-MB-435 melanoma 102% | SW-620 colon 116% | MCF7 breast 66.6% | HCT-116 colon 99.3% | HCC-2998 colon 93.3% | KM12 colon 97.9%

CCOC(=O)CSc1nnc(-c2cc3c([nH]c4ccccc43)c(-c3cccc(O)c3)n2)n1-c1ccc(C)cc1
inactive: BT-549 breast 101% | MDA-MB-435 melanoma 16.4% | SW-620 colon 67.1% | MCF7 breast 35.3% | HCT-116 colon 50% | HCC-2998 colon 83.7% | KM12 colon 76.3%
active: T-47D breast -5.32%

O=C(Nc1ccc(-n2ccc3c(NC(=O)c4ccccc4)ncnc32)cc1)c1ccc(Cl)c(C(F)(F)F)c1
inactive: T-47D breast 30.4% | BT-549 breast 55.1% | MDA-MB-435 melanoma 18.2% | MCF7 breast 12.5% | HCC-2998 colon 48.2% | KM12 colon 11.1%
active: SW-620 colon -3.54% | HCT-116 colon -32%

O=S(=O)(Nc1cccc2cc(OS(=O)(=O)c3ccccc3)ccc12)c1ccccc1
inactive: T-47D breast 45.5% | BT-549 breast 45.4% | SW-620 colon 29.5% | MCF7 breast 36.8% | HCT-116 colon 25.4% | HCC-2998 colon 96.4% | KM12 colon 36.3%
active: MDA-MB-435 melanoma -13.8%

O=C(Nc1cccc(-n2ccc3c(NC(=O)c4ccccc4)ncnc32)c1)Nc1ccc(Cl)c(C(F)(F)F)c1
active: MDA-MB-435 melanoma -7.53%
inactive: T-47D breast 21.6% | BT-549 breast 45.9% | SW-620 colon 41.3% | MCF7 breast 20% | HCT-116 colon 17% | HCC-2998 colon 40.8% | KM12 colon 12.5%

Cc1cccc(CC(=O)c2ccccc2)n1
inactive: T-47D breast 94.2% | BT-549 breast 111% | MDA-MB-435 melanoma 99% | SW-620 colon 91.3% | MCF7 breast 92% | HCT-116 colon 90.5% | HCC-2998 colon 94.6% | KM12 colon 88.1%

O=C(Nc1cccc(-n2ccc3c(NC(=O)c4ccccc4)nccc32)c1)c1cc(N2CCOCC2)cc(C(F)(F)F)c1
active: BT-549 breast -13.1% | MDA-MB-435 melanoma -13.3% | HCT-116 colon 1.44% | KM12 colon -3.61%
inactive: T-47D breast 66.3% | SW-620 colon 14.2% | MCF7 breast 21.3% | HCC-2998 colon 28.8%

CC(C(=O)O)N1C(N)=NNC1c1ccccc1O (stereo not drawn)
inactive: T-47D breast 59.7% | BT-549 breast 104% | MDA-MB-435 melanoma 104% | SW-620 colon 95.7% | MCF7 breast 80.4% | HCT-116 colon 87.4% | HCC-2998 colon 92.7% | KM12 colon 93.9%

Nc1nc(-c2cc3c(cc2Cl)NC(=O)/C3=C/c2ccccc2)cs1
inactive: BT-549 breast 55.7% | MDA-MB-435 melanoma 24.4% | SW-620 colon 40.4% | HCT-116 colon 14.5% | HCC-2998 colon 58% | KM12 colon 45.5%
active: T-47D breast 7.52% | MCF7 breast 7.09%

N#CC1=C(N)Oc2c(ccc3ccccc23)C1c1cc(=O)oc2ccc(Cl)cc12 (stereo not drawn)
active: MDA-MB-435 melanoma -43.2%
inactive: T-47D breast 47.7% | BT-549 breast 49% | SW-620 colon 29.6% | MCF7 breast 19.7% | HCT-116 colon 12.7% | HCC-2998 colon 36.6% | KM12 colon 21.5%

CCn1cc(/C=C2\Oc3cc(OCC#N)ccc3C2=O)c2cc(OC)ccc21
active: MDA-MB-435 melanoma -20.7%
inactive: T-47D breast 48.4% | BT-549 breast 52.6% | SW-620 colon 28% | MCF7 breast 20.6% | HCT-116 colon 12.4% | HCC-2998 colon 55.6% | KM12 colon 23.6%

C=CCn1c(SCC(=O)Nc2ccc(/C(C)=N\O)cc2)nnc1-c1cc(-c2ccc(OC)cc2)nc2ccccc12
active: T-47D breast -4.63%
inactive: BT-549 breast 35.6% | MDA-MB-435 melanoma 46.1% | SW-620 colon 39.4% | HCC-2998 colon 45.8% | KM12 colon 29%

CCOc1ccc(NC2=C(Cl)C(=O)c3ccccc3C2=O)cc1
active: SW-620 colon -51.3%
inactive: T-47D breast 66.7% | BT-549 breast 77.6% | MDA-MB-435 melanoma 67.1% | MCF7 breast 46.1% | HCT-116 colon 80.6% | HCC-2998 colon 57.7% | KM12 colon 72.9%

CC(=O)Nc1ccc(OC(=O)c2ccccc2O)cc1
inactive: T-47D breast 100% | BT-549 breast 113% | MDA-MB-435 melanoma 98.6% | SW-620 colon 101% | MCF7 breast 99.5% | HCT-116 colon 114% | KM12 colon 99.1%

CC1CCC(C(C)C)C(NN)C1 (stereo not drawn)
inactive: T-47D breast 80.2% | BT-549 breast 105% | MDA-MB-435 melanoma 110% | SW-620 colon 104% | MCF7 breast 100% | HCT-116 colon 106% | HCC-2998 colon 97.9% | KM12 colon 105%

COc1cc(/C=C\c2cc(/C=C\c3ccc(O)c(OC)c3)n(C(=O)CNc3ccccc3OC)n2)ccc1O
active: MDA-MB-435 melanoma 6.34%
inactive: T-47D breast 91.8% | BT-549 breast 66% | SW-620 colon 36.4% | HCC-2998 colon 112% | KM12 colon 46.2%

COc1ccc(-c2nnc(SCC(=O)N3CCN(c4cc5c(cc4F)c(=O)c(C(=O)O)cn5C4CC4)CC3)o2)cc1OC
inactive: T-47D breast 70.7% | BT-549 breast 69.1% | MDA-MB-435 melanoma 100% | SW-620 colon 96.2% | MCF7 breast 83.6% | HCT-116 colon 55.3% | HCC-2998 colon 108% | KM12 colon 99.4%
